SMILES strings stand for the structures. The panel holds about 83,000 compounds, 20% with a hit somewhere; the sample as a whole holds those more often.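 For each line, cells grew in 96-well plates with the test compound present at a single concentration for 48 hours.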 Unmarked numbers belong to inactive results. Active and inactive are the calls of the source. The calls were made as follows: active = growth percent below 10; inactive = the rest.

Among the test systems are T-47D breast; MDA-MB-435 melanoma; SW-620 colon; MCF7 breast; HCT-116 colon; HCC-2998 colon; KM12 colon.
Holding throughout (assay): NCI-60 one-dose screen, 48 h (100 = growth as untreated, 0 = no growth, -100 = all killed)
Common to all, as to conditions: 10 µM unless noted

For the compound `C=CCN1CCCC1=O`, the growth was 100% in the assay with T-47D breast; 101% in the assay on MDA-MB-435 melanoma; 102% in the assay on SW-620 colon; 99.6% with MCF7 breast; 106% with HCT-116 colon; 128% in the assay with HCC-2998 colon. Also, the growth in the assay with KM12 colon was 110%.

Consider `CCOC(=O)CNC(=O)Sc1ccc(C(C)(C)C)cc1`, for which the growth was 88.4% with T-47D breast; 88.3% with MDA-MB-435 melanoma; 108% with SW-620 colon; 99.3% in the assay on MCF7 breast; 98.6% in the assay on HCT-116 colon; 110% in the assay on HCC-2998 colon. The growth with KM12 colon is 102%.

As for `NC(=O)N1CCOCC1`, the growth in the assay with T-47D breast was 97.4%; in the assay with MDA-MB-435 melanoma it was 116%; in the assay with SW-620 colon, 112%; in the assay on MCF7 breast it was 93%; in the assay with HCT-116 colon, 106%; in the assay with HCC-2998 colon, 112%. Further, the growth with KM12 colon was 108%.

On to `O=S(=O)(O)c1cccc2cccnc12`, for which the growth in the assay with T-47D breast was 106%; in the assay with MDA-MB-435 melanoma, 105%; with SW-620 colon, 94.6%; in the assay with MCF7 breast, 106%; in the assay with HCT-116 colon, 100%; in the assay with HCC-2998 colon, 103%. The growth in the assay with KM12 colon is 105%.

Turning to `O=C(NC1CCCCC1)c1ccc(Cl)cc1`, the growth was 85.1% with T-47D breast; 105% in the assay with MDA-MB-435 melanoma; 103% in the assay with SW-620 colon; 104% in the assay on MCF7 breast; 106% in the assay with HCT-116 colon; 106% with HCC-2998 colon. Moreover, the growth in the assay on KM12 colon was 102%.

`CCOC(=O)c1c[nH][nH]c1=O`: the growth was 103% in the assay on T-47D breast; 104% with MDA-MB-435 melanoma; 104% in the assay with SW-620 colon; 92.4% with MCF7 breast; 102% in the assay on HCT-116 colon; 98.5% in the assay on HCC-2998 colon. Moreover, in the assay on KM12 colon, the growth was 111%.

As to `CCOC(=O)Nc1nccs1`, the growth with T-47D breast is 94.8%; in the assay with MDA-MB-435 melanoma it was 111%; in the assay on SW-620 colon, 110%; with MCF7 breast, 101%; in the assay on HCT-116 colon, 104%; in the assay with HCC-2998 colon it was 118%. The growth in the assay on KM12 colon was 107%.

On to `c1ccc2[nH]c(Cc3nc4ccccc4[nH]3)nc2c1`, for which the growth in the assay on T-47D breast is 89.3%; in the assay with MDA-MB-435 melanoma it was 101%; in the assay with SW-620 colon, 105%; with MCF7 breast, 84.9%; with HCT-116 colon it was 89.8%; with HCC-2998 colon it was 108%. Further, in the assay on KM12 colon, the growth is 97.6%.

As to `CCOC(=O)CSCCC#N`, the growth is 83.4% with T-47D breast; 106% in the assay on MDA-MB-435 melanoma; 100% in the assay on SW-620 colon; 93.6% with MCF7 breast; 95.2% in the assay on HCT-116 colon; 104% in the assay with HCC-2998 colon. The growth in the assay with KM12 colon is 105%.

In the case of `C=C1CC2(OC1=O)C(=O)N(C)c1ccc(I)cc12` (centres undefined), the growth in the assay with T-47D breast was -82.6% (active); in the assay with MDA-MB-435 melanoma it was -64.8% (active); in the assay on SW-620 colon it was -76.3% (active); in the assay on MCF7 breast it was -66.8% (active); with HCT-116 colon, -92.6% (active); in the assay with HCC-2998 colon it was -89.3% (active). The growth in the assay on KM12 colon is 2.99% (active).

As for `NC(CSSCC(N)C(=O)O)C(=O)O` (centres undefined), the growth with T-47D breast is 54.7%; in the assay with MDA-MB-435 melanoma, -15.1% (active); in the assay on SW-620 colon, 21.7%; in the assay on MCF7 breast, 20.4%; with HCT-116 colon, 18.6%; in the assay with HCC-2998 colon, 9.17% (active). Moreover, the growth with KM12 colon is 8.65% (active).

Consider `CN(C)c1ccc2c(N(C)C)cc(N(C)C)nc2c1`, for which the growth in the assay with T-47D breast was 56%; with MDA-MB-435 melanoma, 80.2%; with SW-620 colon it was 51.6%; in the assay on MCF7 breast it was 13.9%; in the assay with HCT-116 colon, 48.1%; in the assay with HCC-2998 colon, 118%. The growth with KM12 colon was 78.3%.

`NNC(=O)N/N=C1\C(=O)N(c2nccs2)C(=O)C(=O)C1c1nc2ccccc2s1` (centres undefined): the growth in the assay on T-47D breast was 77.1%; in the assay on MDA-MB-435 melanoma, 109%; in the assay on SW-620 colon, 96.1%; with MCF7 breast, 98.5%; in the assay on HCT-116 colon, 88.7%; with HCC-2998 colon it was 93.2%. Further, the growth with KM12 colon is 100%.

Consider `Cc1ccc2nc(N)nnc2c1`, for which the growth with T-47D breast is 108%; in the assay on MDA-MB-435 melanoma it was 106%; in the assay with SW-620 colon it was 95.1%; with MCF7 breast, 104%; with HCT-116 colon, 108%; in the assay with HCC-2998 colon, 103%. For the same compound, the growth with KM12 colon is 103%.

As for `O=S(=O)(O)C(C(I)I)S(=O)(=O)O`, the growth was 118% in the assay on T-47D breast; 104% with MDA-MB-435 melanoma; 105% in the assay with SW-620 colon; 98.9% in the assay on MCF7 breast; 107% with HCT-116 colon; 101% with HCC-2998 colon. Besides, the growth with KM12 colon was 103%.

`Cc1ccc(S(=O)(=O)CCCl)cc1`: the growth in the assay with T-47D breast was 106%; in the assay on MDA-MB-435 melanoma it was 117%; in the assay with SW-620 colon, 110%; in the assay with MCF7 breast it was 100%; in the assay on HCT-116 colon it was 118%; in the assay with HCC-2998 colon, 104%. Further, the growth with KM12 colon was 111%.

Turning to `CC1(C)CCC(C)(C)NC(=S)N1`, the growth in the assay with T-47D breast is 98.5%; with MDA-MB-435 melanoma, 111%; in the assay on SW-620 colon, 111%; in the assay on MCF7 breast it was 103%; in the assay on HCT-116 colon, 98.9%; with HCC-2998 colon, 109%. For the same compound, the growth in the assay with KM12 colon is 99.1%.

Regarding `COC1OC(COC(C)=O)C(OC(C)=O)C(OC(C)=O)C1OC(C)=O` (centres undefined), the growth in the assay on T-47D breast was 91.7%; in the assay with MDA-MB-435 melanoma, 105%; in the assay with SW-620 colon, 109%; in the assay on MCF7 breast, 93%; in the assay with HCT-116 colon, 87.4%; in the assay with HCC-2998 colon, 101%. Also, the growth with KM12 colon is 106%.

`O=C(Nc1ccccc1)c1ccco1`: the growth was 103% with T-47D breast; 109% in the assay on MDA-MB-435 melanoma; 104% with SW-620 colon; 95.5% in the assay on MCF7 breast; 92.3% in the assay on HCT-116 colon; 84% in the assay with HCC-2998 colon. For the same compound, the growth in the assay on KM12 colon is 117%.

Consider `CC(=O)c1ccc(C)cc1`, for which the growth is 120% in the assay with T-47D breast; 112% in the assay with MDA-MB-435 melanoma; 106% in the assay with SW-620 colon; 100% in the assay with MCF7 breast; 105% in the assay with HCT-116 colon; 106% with KM12 colon.

Source of the values: PubChem BioAssay (NCI).
